The supplement of paper PMC6555819

How the values were obtained:
Assay in all cases: PBM binding z-score (relative to random genomic background probes); higher = stronger binding; sequences stand for … in GC…GCGATTGACAGCGTAGAATGAAGG
[1] = test system: PPARg:RXRa DBDmut IVT, anti-RXR (DBD mutation: RXRa K156A/R161A, NR concentration 270 nM, RXRa partner concentration 90 nM)
Outline: (§1)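 On custom Agilent 4×180K arrays, double-stranded probes with 34-nt variable regions carried direct-repeat seeds, single-nucleotide variants, half-site ablations or random human genomic background. Ligand-free nuclear receptor dimers were applied for 1 h, and binding was read with antibodies against each partner (one per run). Binding z-scores come from regression-normalized fluorescence, with the random background probes as reference.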

[2] = test system: PPARg:RXRa IVT, anti-PPARg (NR concentration 270 nM, RXRa partner concentration 90 nM)
Outline: as §1

[3] = test system: PPARg DBDmut:RXRa IVT, anti-PPARg (DBD mutation: PPARg1 K132A/R137A, NR concentration 270 nM, RXRa partner concentration 90 nM)
Outline: as §1

[4] = test system: PPARg DBDmut IVT, anti-PPARg (DBD mutation: PPARg1 K132A/R137A, NR concentration 270 nM)
Outline: as §1

[5] = test system: PPARg homodimer (NR concentration 180 nM)
Outline: as §1

[6] = test system: PXR:RXRa (NR concentration 270 nM, RXRa partner concentration 90 nM)
Outline: as §1

[7] = test system: PXR homodimer (NR concentration 270 nM)
Outline: as §1

[8] = test system: RARa:RXR (NR concentration 270 nM, RXRa partner concentration 90 nM)
Outline: as §1

[9] = test system: RARa homodimer (NR concentration 270 nM)
Outline: as §1

[10] = test system: RARb:RXRa (NR concentration 270 nM, RXRa partner concentration 90 nM)
Outline: as §1

Sequence | PBM binding z-score [1] | PBM binding z-score [2] | PBM binding z-score [3] | PBM binding z-score [4] | PBM binding z-score [5] | PBM binding z-score [6] | PBM binding z-score [7] | PBM binding z-score [8] | PBM binding z-score [9] | PBM binding z-score [10]
GCTGCTAGGTCAACTGATGGACAGCTAAAGCTCG | 4.96 | 4.05 | -0.737 | -0.4 | 0.547 | 1.05 | -0.677 | 1.9 | -0.785 | 4.12
CGTTACGGGTCACTCCAGGTTATAGCATCGGAGT | 2.91 | 3.75 | 0.311 | -0.48 | 1.14 | 5.09 | 0.162 | 3.59 | 0.11 | 3.66
ATCTCTAGGTAACCAAGTTCAGTTAATGCCGAAC | 3.71 | 3.16 | 2.02 | 1.26 | 1.12 | 2.19 | 2.39 | 1.24 | 1.3 | 1.18
CGTCCAAGGTCAGCAGGTCAGTGAGAGCGACGTG | 2.88 | 3.81 | -0.522 | -0.683 | 3.25 | 3.75 | 0.915 | 4.78 | 1.19 | 5.39
GCTAGTTGGTCAGTAAAAGATCACACACCGGTCG | 0.304 | 0.185 | -0.527 | 0.421 | 0.2 | -0.208 | -0.161 | 0.0692 | 0.555 | 0.45
CGTCCAAGGTCATAGGAGGTCAGGGAAGACAGAT | 3.02 | 4.92 | 1.73 | 1.82 | 5.03 | 6.9 | 3.35 | 6.79 | 2.46 | 5.31
TCTTGTAGATCAGCAGGTTAAGAGAGCTGGCCAA | 1.29 | 0.366 | -0.495 | -0.454 | -0.22 | 0.214 | -0.483 | 0.282 | -0.593 | 0.113
TCTGCTAGGTCAACGATGGTCAGCTTATCTGCTA | 4.15 | 4.27 | 2.31 | 1.16 | 0.812 | 1.76 | -0.682 | 2.5 | -0.672 | 4.22
ATCTCTGGGTAAAGATAGTTCAGTGAATGCAAAT | 1.83 | 1.65 | 1.05 | 1.76 | 0.681 | 1.17 | 0.829 | 0.549 | 1.1 | 0.828
CCTACTGGGACATCAGGTCATTGATATCAACGTT | 4.19 | 4.32 | 0.344 | 0.76 | 1.84 | 1.82 | 1.56 | 2.04 | 0.755 | 1.99
CGAACCAGGTCAGAACAGGACAGTGAAGGATGAT | 3.56 | 3.58 | 0.325 | -0.243 | 1.16 | 1.66 | -0.119 | 1.4 | 0.21 | 3.05
CTCGAAAGGTCGCTTGAGGTGAGTATACGGATAA | 0.887 | 1.84 | -0.0758 | 0.0176 | 1.47 | 4.26 | 0.207 | 3.93 | 0.149 | 3.61
CTTTACGGGTCACGAGGTTATAGCACGACGAGCG | 5.55 | 6.46 | 1.86 | 2.29 | 2.93 | 4.96 | 0.279 | 6.19 | 0.513 | 4.81
ACTCGGAGGACAAAGGTCCGAGCTACGCCAGTGA | 0.177 | 0.313 | -0.996 | -0.635 | -0.36 | -0.365 | -0.238 | -0.334 | -0.387 | 1.29
ATATGTAGGTTAAATCCGGGTCATTCAGGCTATG | 7.28 | 7.3 | 2.58 | 2.7 | 2.38 | 4.32 | 1.9 | 4.3 | 0.415 | 2.51
TCTAGCAGGCCAGAGGGTCACTCCAGAGGTACGG | 0.669 | 0.586 | -1.43 | -1.75 | 0.69 | 1.08 | -0.334 | 1.92 | -0.787 | 1.89
TCGAGTAGGTTACCAATGGGACATTCAGCTTTCT | 2.84 | 2.43 | -0.217 | 0.266 | -0.26 | 0.0751 | -0.84 | 0.149 | -0.599 | 0.695
TCTTGTAGATCAGCAGGTTAAGATAGCTGGCCAA | 1.75 | 0.446 | 0.0165 | 0.121 | 0.155 | 0.31 | -0.37 | 0.429 | -0.336 | 0.168
AGTCAAAGTACACTAGGTAACGTAAGATTCAGCT | 1.45 | 2.33 | 0.868 | 0.545 | -0.165 | -0.253 | -0.00521 | -0.109 | 0.688 | 0.988
ACAGACAGGTGATGAATGTAACTCAGGCTATCAT | 0.0883 | 0.304 | 0.806 | 0.471 | 0.379 | -0.102 | -0.0195 | 0.181 | 0.656 | 0.0754
TTACCAAGGTGAGCTGAGGTCGTTGGTCCAACTC | 1.42 | 1.75 | -0.48 | -1.25 | -0.363 | 4.68 | 0.529 | 1.63 | -1.02 | 1.72
CGTCCAAGGACAAGGTCAGTGAAAGAGACTCGAA | 0.434 | 0.71 | -0.797 | -1.03 | 1.03 | 1.61 | 0.632 | 2.38 | -0.259 | 3.93
TCATATAGGGAAAAGGTGAAAGTCGGTGTGGTAA | 3.91 | 3.56 | 0.616 | 0.751 | 1.68 | 1.21 | 0.873 | 2.17 | 1.17 | 1.9
CGAACTAGGTCATTGACAGGACAGCGAATAGTAA | 7.7 | 7.96 | 1.01 | 0.969 | 1.57 | 1.35 | 0.255 | 2.1 | 0.179 | 3.61

Sequence | PBM binding z-score [1] | PBM binding z-score [2] | PBM binding z-score [3] | PBM binding z-score [4] | PBM binding z-score [5] | PBM binding z-score [6] | PBM binding z-score [7] | PBM binding z-score [8] | PBM binding z-score [9] | PBM binding z-score [10]
ATCTCTAGGTAAGACTCAGTTCAATGAAGAACGC | 1.88 | 1.16 | 1.2 | 1.44 | 1.39 | 2.1 | 2.69 | 1.34 | 1.4 | 0.797
CCTACTGGGCCATTCAGAGGTCAGTGATCATATG | 4.58 | 3.89 | -0.582 | -0.353 | 2.08 | 2.28 | 0.543 | 2.64 | 0.443 | 2.77
CAGCCTAGGTCCGGGCCAGTATAGGAGGAACGTT | -1.2 | -1.1 | -2.15 | -1.84 | -1.61 | -1.01 | -0.992 | -1.12 | -1.43 | -0.671
AATACAGGGTCACTAGGCCAGAGTTGGTACGAAT | 4.05 | 5.77 | 1.25 | 0.486 | 2.23 | 3.38 | 0.712 | 4.44 | 0.618 | 4.29
ATAATGAGGTTACCAAAGATCAGGGAAACGCTTG | 4.27 | 3.93 | 1.55 | 1.88 | 0.591 | 1.51 | 0.204 | 1.93 | 1.22 | 2.14
AGAATGCGGTTAAGATCAGGGAAACAGAATACAT | -0.441 | -0.00811 | 0.624 | 0.11 | 0.393 | -0.295 | -0.312 | -0.225 | 0.513 | -0.152
GATACAGGGTCAGCTATAGGCCAGAGTATGGAAA | 1.05 | 2.31 | 0.261 | 0.123 | 1.68 | 2.14 | -0.0446 | 3.35 | 0.261 | 4.02
CAAACTGGGTCAAAGGTCAAAGTCGAGCCAACCA | 8.32 | 8.37 | 2.08 | 2.33 | 4.84 | 6.91 | 2 | 8.83 | 2.4 | 5.44
CCTCGGAGGACAACGGGAGGTCAGAGCTGCCAGA | -0.505 | 0.451 | -1.39 | -1.24 | 2.26 | 2.45 | 0.352 | 2.8 | 0.367 | 2.92
CCAGAGAGGTGAAAGGTAACTCAGTCTGGTACGC | 3.73 | 4.05 | 0.0614 | -0.0478 | 2.31 | 2.19 | 0.131 | 3.44 | 0.813 | 2.39
CAAACTAGGTCAAAGGTTAAAGTCGAGCCAACCA | 8.92 | 9.36 | 6.93 | 5.38 | 5.15 | 5.99 | 0.433 | 8.12 | 2.07 | 5.01
TTGCCAAGGTGAGCTGAGGTCGTTGATCCAACTC | 0.582 | 1.28 | -1.28 | -1.13 | -0.789 | 4.61 | 0.057 | 1.33 | -0.704 | 1.73
CCTAGTTGGACAGGAGGTCACACACCGGATATGA | 0.493 | 2.64 | 0.73 | 0.338 | 3.06 | 4.13 | 1.32 | 4.3 | 1.71 | 3.23
ACAGACAGGCGAGTGAAGGTAACTCAGCTGGACG | -0.427 | -0.121 | 0.466 | -0.29 | 0.0641 | -0.279 | -0.674 | 0.193 | -0.258 | 0.0266
CCTACTGGGCCAAAGGTCATTAATTCCAATGCTC | 5.16 | 6.79 | 0.543 | 0.388 | 4.75 | 5.26 | 2.61 | 5.93 | 2.26 | 4.25
TCTAGTTGGTGAAAGGTCACACACTCGAAATGCG | 2.69 | 5.86 | 2.76 | 2.05 | 7.7 | 5.97 | 2.06 | 7.3 | 4.58 | 4.79
ATATGTAGGTTATCGGGTCATTCTGTTTGCGCAT | 7.83 | 7.65 | 3.52 | 2.76 | 2.77 | 3.48 | 1.54 | 3.91 | 1.87 | 2.57
CCCAGTTGGTCAAGGTCACACACGCTATAGGTAC | 1.74 | 3.31 | 2.05 | 0.443 | 4.04 | 4.46 | 3.52 | 4.63 | 2.32 | 4.24
ATCTCTAGGTAACCAAGTGCAGTGAATGCCGAAC | 3.33 | 2.57 | 1.12 | 0.604 | -0.00797 | 0.128 | 0.228 | 0.0514 | -0.0338 | 0.281
ATCGAAAGCTCGAGGTGAGTATAGAGAAAGGGAA | -0.98 | 0.455 | 0.71 | 0.162 | -1.14 | -0.37 | -0.567 | -0.162 | -0.838 | 0.00915
CCTACTGGGCCGAAGGTCATTGATTCCAATGCTC | 1.48 | 5.21 | -0.502 | -0.797 | 1.81 | 2.9 | 0.597 | 3.05 | 0.247 | 2.88
AGAATAAGGTTATTAAGATCAGGGAATTGCGGTC | 2.24 | 1.81 | 1.52 | 0.812 | 1.04 | 1.13 | 0.666 | 1.49 | 1.34 | 1.72
CCGACTGGGGCAAGGTTCCCATAACGCACAGCCA | 2.36 | 3.12 | -0.684 | -0.962 | 0.192 | -0.613 | -0.376 | -0.115 | -0.502 | 0.825
AGAATGAGGTTAACATCAGGGAAACAGAATACAT | 3.52 | 3.79 | 1.84 | 1.16 | 1.12 | 1.43 | 0.184 | 2.81 | 0.181 | 2.32
